# In all, about 320,000 compounds went through this assay and about 1,900 (0.59%) were called active. This excerpt belongs to a sample that is enriched for actives. Unmarked numbers belong to inactive results. Rule as the data show it: active = inhibition mostly above about 10% (no sharp cut-off); inactive = mostly below about 6.7%.
# Biological target: Protein LANA1 (Human herpesvirus 8 type P (isolate GK18)) (UniProt Q9QR71)
# Experiment: blockers of LANA interaction with H2A/H2B – biochemical, FP readout, HTS, primary screen (AID 2629)
# Conditions: cell-free LANA-H2A/H2B peptide, fluorescence polarization, hits give high values, concentration not given here
# Protein LANA1 (Human herpesvirus 8 type P (isolate GK18)), sequence (Q9QR71 whole entry, looked up): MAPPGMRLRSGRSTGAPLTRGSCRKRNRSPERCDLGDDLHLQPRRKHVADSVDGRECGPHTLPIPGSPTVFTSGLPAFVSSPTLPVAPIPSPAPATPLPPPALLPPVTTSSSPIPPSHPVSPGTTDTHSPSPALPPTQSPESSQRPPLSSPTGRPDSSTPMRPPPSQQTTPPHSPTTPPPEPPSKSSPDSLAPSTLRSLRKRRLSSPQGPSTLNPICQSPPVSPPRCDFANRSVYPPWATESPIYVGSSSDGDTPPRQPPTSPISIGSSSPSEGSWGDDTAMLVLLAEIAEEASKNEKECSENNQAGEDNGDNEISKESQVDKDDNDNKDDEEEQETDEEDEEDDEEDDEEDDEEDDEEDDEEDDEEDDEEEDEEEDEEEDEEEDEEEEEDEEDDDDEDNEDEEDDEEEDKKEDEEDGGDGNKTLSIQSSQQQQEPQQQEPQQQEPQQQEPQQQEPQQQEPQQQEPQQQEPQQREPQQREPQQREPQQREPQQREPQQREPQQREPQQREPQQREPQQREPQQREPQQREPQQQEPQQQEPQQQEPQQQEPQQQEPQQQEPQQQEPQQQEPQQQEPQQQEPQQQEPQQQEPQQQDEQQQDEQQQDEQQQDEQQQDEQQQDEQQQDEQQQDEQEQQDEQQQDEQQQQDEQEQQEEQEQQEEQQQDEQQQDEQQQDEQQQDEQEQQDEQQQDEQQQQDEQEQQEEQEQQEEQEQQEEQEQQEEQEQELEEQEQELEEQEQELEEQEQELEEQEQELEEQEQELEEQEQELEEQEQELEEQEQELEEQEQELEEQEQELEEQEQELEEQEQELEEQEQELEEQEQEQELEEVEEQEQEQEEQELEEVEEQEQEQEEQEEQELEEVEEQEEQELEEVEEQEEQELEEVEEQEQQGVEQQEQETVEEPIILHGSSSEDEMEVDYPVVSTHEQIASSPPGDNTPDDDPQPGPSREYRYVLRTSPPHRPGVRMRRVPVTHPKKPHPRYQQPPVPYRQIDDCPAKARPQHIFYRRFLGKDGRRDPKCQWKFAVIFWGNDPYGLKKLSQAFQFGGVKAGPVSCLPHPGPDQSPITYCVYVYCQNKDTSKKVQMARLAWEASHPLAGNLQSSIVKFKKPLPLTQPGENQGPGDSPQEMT
row,Compound,inhibition
1,COc1ccc(C2=CC(c3cccc(OC)c3)n3nnnc3N2)cc1 (stereo not drawn),-1.03%
2,CCc1nnc(NC(=O)[C@@H](NC(=O)c2cccc(C)c2)C(C)C)s1,1.78%
3,COc1ccc2c(C)cc3nnnn3c2c1,6.55%
4,COc1ccc(/C=C(/NC(=O)c2ccco2)C(=O)Nc2ccc(C(C)=O)cc2)cc1,3.73%
5,O=C(Cc1ccccc1Cl)N1CCOCC1,-0.189%
6,COc1ccc(C2C(C(C)=O)=C(O)C(=O)N2Cc2cccnc2)cc1 (stereo not drawn),0.519%
7,CCOC(=O)N1CCN(CC(=O)Nc2ccc(F)cc2)CC1,-4.74%
8,Cc1ccc(NS(=O)(=O)c2ccc(C(C)C)cc2)cc1S(=O)(=O)N1CCOCC1,-10.5%
9,Cc1occc1-c1nnc(SCC(=O)NC2CCCCC2)o1,14.3% (active)
10,CC(C)Cn1c(N)c(C(=O)COC(=O)CN2C(=O)C3CC=CCC3C2=O)c(=O)n(C)c1=O (stereo not drawn),-0.106%
11,COC(=O)[C@H](C)[C@H]1C[C@]1(C)[C@H](NC(=O)OCc1ccccc1)c1ccccc1,-3.43%
12,CN(CC(=O)NCCc1ccc(S(N)(=O)=O)cc1)CC(=O)Nc1ccc(Cl)cc1,-9.65%
13,COc1ccc(C)cc1S(=O)(=O)N(CC(=O)Nc1cccc([N+](=O)[O-])c1)c1ccc(C)cc1,-2.08%
14,COC(=O)C1=C(C)NC2=C(C(=O)c3ccccc32)C1c1ccc(-c2ccc(C(=O)O)cc2)o1 (stereo not drawn),3.17%
15,CSc1nnc(-c2ccc(C(F)(F)F)cn2)o1,12.3% (active)
16,CCCC1C(c2ccccc2)C(C#N)(C#N)C2(C#N)CC1(N)NC2=O (stereo not drawn),182% (active)
17,CCCCNC(=O)OCCSCCS(=O)(=O)c1ccc(Cl)cc1,-3.62%
18,O=C(Nc1ccccn1)C1CCN(S(=O)(=O)c2ccccc2)CC1,-0.314%
19,CCC(=O)Nc1nnc(S(=O)(=O)N2CCCc3ccccc32)s1,3.1%
20,O=C(NCc1ccco1)/C(=C\c1cccc([N+](=O)[O-])c1)NC(=O)c1ccco1,-1.25%
21,CN(Cc1ccccc1)C(=O)C1CCCN(c2ncnc3c2nc2n3CCCCC2)C1 (stereo not drawn),-6.07%
22,O=C(Nc1cccc(-c2cscn2)c1)C1CCN(Cc2ccsc2)CC1,4.95%
23,c1ccc2cc(CCCc3cc4ccccc4cn3)ncc2c1,2.17%
24,C[C@@H](C(=O)Nc1ccc2ccccc2c1)[C@@H]1C[C@@]1(C)[C@@H](NC(=O)c1cccnc1)c1ccccc1,1.66%

row,Compound,inhibition
1,Cc1ccc(S(=O)(=O)NC[C@H]2O[C@@H](n3cnc4c(N)ncnc43)[C@H](O)[C@@H]2O)s1,-71.8%
2,COc1ccc(OCCn2ccnc2C)cc1,-0.22%
3,Cc1ccc2cccc(OCCCOc3ccccc3CO)c2n1,-1.05%
4,COc1ccc(C(=O)OCC(=O)NCCCc2ccccc2)cc1OC,-0.725%
5,Cn1c(=O)[nH]c(=O)c2c1nc(NCCCn1ccnc1)n2Cc1cccc(Br)c1,17.2% (active)
6,CC1(C)CC(=O)C(C2c3ccccc3S(=O)(=O)c3ccccc32)C(=O)C1,-4.3%
7,CC1CCCN(S(=O)(=O)c2ccc(-c3ccc(=O)[nH]n3)o2)C1 (stereo not drawn),5.98%
8,COc1ccc(C(=O)NC2CC2)cc1OC1CCN(Cc2ccc(SC)cc2)CC1,12.2% (active)
9,COc1ccc(NC(=O)CCCC(=O)c2ccccc2)cc1,2.03%
10,COc1ccc(C(=O)/C=C/c2cccnc2)c(OC)c1,0.568%
11,FC(F)Oc1ccccc1C1CC(c2ccc(Br)s2)Nc2ncnn21 (stereo not drawn),2.23%
12,O=C(CN1CCN(c2cccc(Cl)c2)CC1)Nc1ccc(S(=O)(=O)N2CCOCC2)cc1,145% (active)
13,CCc1cccc(NC(=O)CCCN2C(=O)C(c3ccccc3)Oc3cccnc32)c1 (stereo not drawn),3.46%
14,COc1ccc(OC)c(C(=O)c2coc3ccc(O)c(CN4CCOCC4)c23)c1,-2.58%
15,Cc1cc(Nc2ccc(Br)cc2)nc2ccccc12,-0.269%
16,Cc1nn(-c2cc(Cl)ccc2N)c(=O)c2ccccc12,0.97%
17,Cc1nnc(-c2ccc(Oc3ccc(C)c(C)c3)c([N+](=O)[O-])c2)o1,0.884%
18,O=C(NCCc1ccc(C(F)(F)F)cc1)c1ccc2c(c1)OCO2,16.2% (active)
19,COc1cc(NC(=O)COC(=O)CSc2ccc3ccccc3c2)c(C)cc1[N+](=O)[O-],10.3% (active)
20,CCSC1=NCCN1C(=O)c1ccc(S(=O)(=O)N(CC)CC)cc1,10.9%
21,COc1ccc(C(=O)NC(C)Cn2nc(C)cc2C)cc1OC1CCN(C(C)=O)CC1 (stereo not drawn),16.1% (active)
22,CC(C)C(=O)NC(NC(=S)NC1CCS(=O)(=O)C1)C(Cl)(Cl)Cl (stereo not drawn),5.16%
23,CCC(C)NC(=O)CSC1=Nc2ccccc2C2=NC(CCC(=O)NCc3ccco3)C(=O)N12 (stereo not drawn),4.12%
24,CC(=O)Nc1ccc(S(=O)(=O)NNC(=O)CCc2ccccc2)cc1,-3.72%

row,Compound,inhibition
1,CC(=O)n1cc([C@@H]2C=C(C(=O)N3CCN(Cc4ccc5c(c4)OCO5)CC3)O[C@H](OCc3ccc(CO)cc3)C2)c2ccccc21,1.33%
2,Cc1cc(C)n(CCNC(=O)CC2C(=O)NCCN2Cc2ccc(C)o2)n1 (stereo not drawn),4.74%
3,COc1ccc(C)cc1NC(=O)CSc1ccc(Cl)cc1,-4.45%
4,COc1ccc(CNc2nc3c(c(=O)[nH]c(=O)n3C)n2Cc2ccccc2)cc1,1.42%
5,COC(=O)c1ccccc1OCC(=O)N1CCN(c2ccc(Cl)cc2)CC1,3.13%
6,CCN1C(=O)C(=O)N(CC(=O)Nc2cc(C)ccc2C)C1=O,65.4% (active)
7,Cc1onc(-c2ccccc2Cl)c1C(=O)OCC(=O)c1ccccc1,4.43%
8,COc1ccccc1C(=O)N1CCNC(=O)C1CC(=O)Nc1ccc(Cl)cc1 (stereo not drawn),-4.24%
9,Cc1ccc(N(C(=O)Cc2cccs2)C2C=CS(=O)(=O)C2)cc1Cl (stereo not drawn),0.0691%
10,O=C(Nc1ccc(Br)cc1)C1CCC(=O)N1Cc1ccccc1Cl (stereo not drawn),1.59%
11,CCCn1nc2cc(C(=O)NCc3ccccc3)ccc2c1OCC,3.43%
12,Cc1cc(NC(=O)COC(=O)COc2ccc(Cl)cc2C)c([N+](=O)[O-])cc1C,18.3% (active)
13,COc1ccc(Cl)cc1N(CC(=O)N/N=C/c1ccc(OCC(N)=O)cc1)S(C)(=O)=O,0.205%
14,O=C(CN1CCCCCC1)Nc1ccc(S(=O)(=O)N2CCCCC2)cc1,7.61%
15,C=CCC[C@H](Cc1ccc(F)cc1)C(=O)OC[C@@H](Cc1c[nH]c2ccccc12)NC(=O)[C@H](CC=C)CC(=O)N[C@H](CO)Cc1ccccc1,145% (active)
16,COCc1ccc(C(=O)N2CCc3c([nH]c4ccccc34)C2c2ccccn2)s1 (stereo not drawn),183% (active)
17,COC(=O)C(C)n1cnc2c(nnn2-c2ccc(F)cc2)c1=O (stereo not drawn),-1.75%
18,Cc1onc(-c2ccccc2Cl)c1C(=O)N(Cc1ccc(N(C)C)cc1)C(C)C,12.7% (active)
19,Cc1ccc2c(c1)-c1c(ssc1=S)C(C)(C)N2C(=O)CN1C(=O)c2ccccc2C1=O,-1.1%
20,COc1cc(NC(=O)c2[nH]cnc2C(N)=O)cc(C(=O)Nc2cccc(C(F)(F)F)c2)c1,-1.33%
21,Nc1c(-c2ccccc2)nnn1Cc1ccccc1,-2.36%
22,Cc1cccn2c(=O)c3cc(C(=O)NC4CCCCC4)sc3nc12,32.6% (active)
23,O=C(CN1C(=O)NC2(CCCC2)C1=O)Nc1cc(C(F)(F)F)ccc1N1CCOCC1,-2.08%
24,Brc1ccc(-c2n(-c3ccccn3)c3ccccc3[n+]2-c2ccccn2)cc1,5.04%

row,Compound,inhibition
1,Cc1ccc(C)c(NC(=O)COC(=O)CSc2ccccc2)c1,-1.08%
2,COc1cc(N2C(=O)c3ccccc3C2=O)c(Cl)cc1C(=O)OCC(=O)N1CCOCC1,2.7%
3,Cc1coc2c1c(C)cc1oc(=O)c(CC(=O)NCC(=O)N[C@H](C(=O)O)C(C)C)c(C)c12,1.45%
4,CC(C)(C)n1c(=O)[nH]c2c(c1=O)CCC2,23.6% (active)
5,CC(CC(=O)N1CCN(S(=O)(=O)c2ccccc2)CC1)n1cncn1 (stereo not drawn),0.88%
6,CC(C)(C)C(=O)c1cnc(Nc2ccccc2)s1,54.4% (active)
7,COc1ccc([C@H]2[C@H](C(C)=O)N3N=Cc4ccccc4C3C23C(=O)OC(C)(C)OC3=O)cc1 (stereo partly drawn),0.0257%
8,CCc1c(O)cc2n(c1=O)-c1ccccc1C2(C)C,5.7%
9,CSCCC(NS(=O)(=O)c1ccc(C)cc1)C(=O)NCCc1c[nH]c2ccccc12 (stereo not drawn),-5.03%
10,Cc1ccc(NC(=O)COc2coc(CN3CCc4ccccc4C3)cc2=O)cc1Cl,-6.2%
11,COc1cc(C(=O)OC(C)C(=O)NCC2CCCCC2)cc(NC(=O)c2ccco2)c1OC (stereo not drawn),1.94%
12,COc1cc(OC)c(OC)cc1CN1CCN(C(=O)c2cccc3ccccc23)CC1,0.329%
13,C[N+](C)(C)CCNC(=O)c1cc[n+](Cc2ccccc2)c(/C=N/O)c1,-2.86%
14,Cc1cccn2c(=O)c(/C=C(\C#N)C(N)=O)c(N3CCCCCC3)nc12,6.27%
15,O=C(O)Cc1ccc(NCc2ccccc2Cl)cc1,4.61%
16,C[C@H](CO)N1C[C@H](C)[C@H](CN(C)C(=O)Nc2ccc(C(F)(F)F)cc2)Oc2c(NC(=O)c3ccncc3)cccc2C1=O,0.195%
17,COc1cc(C(=S)N2CCOCC2)ccc1O,9.41%
18,CCCCCCCCCCOC(=O)Cn1c(COc2ccc(C)cc2)[n+](C)c2ccccc21,15.8% (active)
19,CC(C)C(=O)Nc1ccc2c(c1)oc1ccccc12,0.3%
20,CN(CC(=O)Nc1c(Cl)cccc1Cl)C(=O)CNC(=O)C1CCCCC1,-5.68%
21,Cc1ccc(S(=O)(=O)N2CCC(Oc3ccc(-n4cnnn4)cc3)CC2)cc1,-4.09%

# From PubChem BioAssay AID2629 (Broad Institute, 2010)
